Several values for one entry are separate records, joined by “and”; a condition that tells them apart may be missing. Equal values may be shown once. Inconclusive results are not listed. Entries that show only a call come without a potency. Activity calls are given as the source filed them. Calls follow the shape of the dose curve; as a rule, active = well fitted cell-killing curve with a large enough effect in the repeat runs; inconclusive = weak or mixed curves, or effect the other way; inactive = no such curve, though single readings can be large or run the other way.
Test: qHTS assay to identify small molecule antagonists of the peroxisome proliferator-activated receptor gamma (PPARg) signaling pathway - cell viability counter screen (AID 743194); also: nearly all actives have a fitted effect of over 55% in size
Conditions: PPARg-bla HEK293H viability, CellTiter-Glo luminescence, 17 h, co-treated with 50 nM rosiglitazone; series mostly up to 62.6 µM; activity change, negative = cytotoxicity: at the top concentration
From the text: U.S. Tox21 Program National Center for Advancing Translational Sciences [NCATS] NIH Chemical Genomics Center [NCGC] U.S. Environmental Protection Agency [EPA] National Institutes of Environmental Health Sciences [NIEHS] National Toxicology Program [NTP] U.S. Food and Drug Administration [FDA] Tox21 Assay Overview: The peroxisome proliferator-activated receptors (PPARs) are lipid-activated transcription factors of the nuclear receptor superfamily with three distinct subtypes namely PPAR alpha, PPAR delta (also called PPAR beta) and PPAR gamma (PPARg). All these subtypes heterodimerize with Retinoid X receptor (RXR) and these heterodimers regulate transcription of various genes. PPAR-gamma receptor (glitazone receptor) is involved in the regulation of glucose and lipid metabolism. To identify the compounds that activate PPAR-gamma signaling, GeneBLAzer PPAR gamma UAS-bla HEK293H cell line (Invitrogen, Carlsbad, CA, USA) containing a beta-lactamase reporter gene under the control of an Upstream Activator Sequence (UAS) was used to screen the Tox21 compound library. The cytotoxicity of the Tox21 compound library against the PPARg-bla cell line was tested in parallel by measuring the cell viability using CellTiter-Glo assay in the same wells.
Tox21 Assay Protocol Summary: PPARg-bla cells were dispensed at 3000 cells/5uL/well in 1536-well black wall/clear bottom plates using a Multidrop Combi (Thermo Fisher Scientific, Waltham, MA) dispenser. After the assay plates were incubated at 37 C and 5% CO2 for 5 h, 23 nL of compounds dissolved in DMSO, positive controls or DMSO only was transferred to the assay plate by a Pintool station (Kalypsys, San Diego, CA), followed by addition of 1ul Rosiglitazone (50 nM, final concentration in the wells). The assay plates were incubated at 37 C for 17 h, and then 1 uL of LiveBLAzerTM B/G FRET substrate was added using a Bioraptr Flying Reagent Dispenser (FRD) workstation (Beckman Coulter, Indianapolis, IN, USA). The assay plates were incubated at room temperature for 1 h and fluorescence intensity was measured by an Envision plate reader (PerkinElmer, Shelton, CT). For cell viability readout that measures cytotoxicity, 4 ul/well of CellTiter-Glo reagent was added into the assay plates using a Flying Reagent Dispenser. After 30 min incubation at room temperature, the luminescence intensity in the plates was measured using a ViewLux plate reader (PerkinElmer).
Potency is read from the fitted curve at half-maximal effect.

Row | SMILES | Potency | activity change, negative = cytotoxicity
1 | CN(C)CCN(Cc1cccs1)c1ccccn1 | inactive | –
2 | Nc1ccc(Cl)cc1Cl | inactive | –
3 | CC(CCC(=O)O)(c1ccc(O)cc1)c1ccc(O)cc1 | inactive | –
4 | CNCCCC12CCC(c3ccccc31)c1ccccc12 | 54.9 µM (active) | –
5 | CN(C)c1nc(N(C)C)nc(N(C)C)n1 | inactive | –
6 | COC(=O)CCC(=O)OC | inactive | –
7 | C[Si](C)(C)O[Si](C)(C)C | inactive | –
8 | S=C(NC1CCCCC1)NC1CCCCC1 | – | 33.7% (inactive)
9 | Nc1ccc(S(=O)(=O)Nc2cnc3ccccc3n2)cc1 | inactive | –
10 | OC1CCCCCCCCCCC1 | inactive | –
11 | CC(=O)c1ccccn1 | inactive | –
12 | CC(C)=CCCC(C)CCO (stereo not given) | inactive | –
13 | O=C(c1ccccc1)c1ccccc1O | – | -28% (inactive)
14 | c1ccc(Nc2ccccc2)cc1 | inactive | –
15 | Nc1ncn([C@@H]2O[C@H](CO)[C@@H](O)[C@H]2O)c(=O)n1 | inactive | –
16 | CCC(C)c1ccccc1O (stereo not given) | inactive | –
17 | C[C@]12CCC(=O)C=C1CC[C@@H]1[C@@H]2C(=O)C[C@@]2(C)[C@H]1CC[C@]2(O)C(=O)CO | inactive | –
18 | O=CCc1ccccc1 | inactive | –
19 | CCCCc1oc2ccccc2c1C(=O)c1cc(I)c(OCCN(CC)CC)c(I)c1 | 13.9 µM (active) | –
20 | COC(C)COC(C)COC(C)CO (stereo not given) | inactive | –

Row | SMILES | Potency | activity change, negative = cytotoxicity
21 | O=c1oc(=O)c2cc3c(=O)oc(=O)c3cc12 | inactive | –
22 | CCCCC/C=C/C=C/C=O | 38.6 µM (active) and 38.9 µM (active) | –
23 | CC(C)Oc1ccc2c(=O)c(-c3ccccc3)coc2c1 | inactive | –
24 | COc1ccc(OC)c(C(O)CNC(=O)CN)c1 (stereo not given) | inactive | –
25 | COc1cc([C@@H]2c3cc4c(cc3[C@H](O)[C@H]3COC(=O)[C@H]23)OCO4)cc(OC)c1OC | inactive | –
26 | NNc1ccc(C(=O)O)cc1 | inactive | –
27 | O=S(=O)(O)c1ccc(O)cc1 | inactive | –
28 | Oc1ccc(O)cc1 | inactive | –
29 | Clc1nc(Cl)c(Cl)c(Cl)c1Cl | inactive | –
30 | CC(=O)CC/C=C(\C)CCC=C(C)C | inactive | –
31 | Nc1ccccc1N | inactive | –
32 | Nc1ccc(Nc2ccccc2)cc1 | inactive | –
33 | CC(C(=O)O)c1cccc(C(=O)c2ccccc2)c1 (stereo not given) | inactive | –
34 | CCOC(=O)C(C#N)=C(c1ccccc1)c1ccccc1 | inactive | –
35 | CC(C)CC(C)(O)C#CC(C)(O)CC(C)C (stereo not given) | inactive | –
36 | CC(C)=CCC/C(C)=C\CO | inactive | –
37 | C[C@]12CC[C@H]3[C@@H](CCC4=CC(=O)CC[C@@]43C)[C@@H]1CC[C@@H]2C(=O)CO | inactive | –
38 | CCCC(=O)O | – | -1.26% (inactive)
39 | Cc1cc2nc3c(=O)[nH]c(=O)nc-3n(C[C@H](O)[C@H](O)[C@H](O)CO)c2cc1C | inactive | –
40 | Cc1c(OCC(F)(F)F)ccnc1CS(=O)c1nc2ccccc2[nH]1 (stereo not given) | inactive | –

Source: PubChem BioAssay (Tox21)
